Laboratory results as given in PubChem BioAssay (NCATS).
Values joined by “and” are separate entries in the source; they are usually repeats but may differ in a detail not shown here. Equal entries are not always repeated. Records with an inconclusive call do not appear. Where a call stands in place of a potency, no number is given. Values without a mark were called inactive. Active and inactive are the calls of the source. Unless noted, calls follow the shape of the dose curve; as a rule, active = well fitted curve in the direction sought with a large enough effect; inconclusive = small, poorly fitted or top-dose-only effect, or another doubt; inactive = no such curve, though single readings can be large; an effect the other way counts as inactive or inconclusive.

Assays:
[1] = qHTS assay to identify small molecule inhibitors of chordoma cells - UCH-1 (AID 1259355); also: nearly all actives have a fitted effect of over 55% in size; also: potency is read from the fitted curve at half-maximal effect; series mostly up to about 46 µM
Procedure, shortened: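 Luminescent ATP read-out (CellTiter-Glo, 30min at room temperature) measured viability of UCH-1 cells exposed for 48hr to test drugs at 15 concentrations, co-dosed with a five-agent combination of auranofin, camptothecin, doxorubicin, rubitecan and topotecan.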

[2] = qHTS assay to identify small molecule inhibitors of chordoma cells - UCH-2 (AID 1259356); also: potency is read from the fitted curve at half-maximal effect
[3] = P-glycoprotein substrates identified in KB-8-5-11 adenocarcinoma cell line, qHTS therapeutic library screen (AID 1346987); settings: outcome: dose series up to 44.5 µM unless noted; also: nearly all actives have a fitted effect of over 65% in size; also: potency is read from the fitted curve at half-maximal effect
Procedure, shortened: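 P-gp-mediated resistance screen: KB-8-5-11 cells treated 72 h with compounds in dose-response. CellTiter-Glo viability.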

[4] = qHTS assay for small molecule agonists of the antioxidant response element (ARE) signaling pathway measured by Nrf2-dependant transcriptional activity - cell viability counter screen (AID 720653; active = well fitted curve in the direction sought with a large enough effect in the repeat runs; an effect the other way counts as inactive or inconclusive); settings: ARE-bla HepG2 viability, CellTiter-Glo ATP luminescence, 16 h; active compounds read low
Procedure, shortened: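 ARE-bla HepG2 cells (2,000/well) rested 5 hrs at 37C/5% CO2, then exposed to compounds in DMSO for 16 hrs. Viability was read in the same wells as intracellular ATP by luminescence, 30 min at room temperature after reagent addition.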

[5] = qHTS Assay for Identifying Gametocytocidal Compounds (AID 743244);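 also: actives lower the fluorescent signal which means gametocytes are killed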; settings: P. falciparum 3D7 stage III-V gametocytes, alamarBlue, 72 h; max response: active compounds read low
Procedure, shortened: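 P. falciparum 3D7 stage III–V gametocytes (20,000 cells/well) were exposed to compounds for 72 h at 37 °C, 5% CO2. AlamarBlue was then added for 24 h; decreased resorufin fluorescence (Ex 525/Em 598 nm) indicated loss of viability.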

[6] = qHTS assay for cell viability of HEK293 cells (AID 743288); settings: ATP luminescence (CellTiter-Glo), 18 h; max response: active compounds read low; also: nearly all actives have a fitted effect of over 50% in size
Procedure, shortened: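 Luminescent ATP quantitation served as the viability read-out. Cells (parental HEK293, 2,000/well) received compounds after at least 5 h at 37 C and were exposed for 18 h before a 30 min room-temperature reagent step.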

[7] = qHTS assay for cell viability of the p53RE-bla HCT-116 cell line (AID 743292); also: nearly all actives have a fitted effect of over 55% in size
Procedure, shortened: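 Viability of compound-treated p53RE-bla HCT-116 cells is taken from ATP-dependent luciferase luminescence. Treatment lasts 16 h at 37 C after a 5 h settling period; detection follows 30 min at room temperature.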

C=CC[C@@H]1/C=C(\C)C[C@H](C)C[C@H](OC)[C@H]2O[C@@](O)(C(=O)C(=O)N3CCCC[C@H]3C(=O)O[C@H](/C(C)=C/[C@@H]3CC[C@@H](O)[C@H](OC)C3)[C@H](C)[C@@H](O)CC1=O)[C@H](C)C[C@@H]2OC
Potency [1]: inactive

COc1ccc2c(c1)N(C[C@H](C)CN(C)C)c1ccccc1S2
Potency [1]: inactive
Potency [2]: inactive

S=C1SCN(Cc2ccccc2)CN1Cc1ccccc1
Potency [1]: inactive
Potency [2]: inactive

NC(=O)c1cc[n+](CC2=C(C(=O)O)N3C(=O)[C@@H](NC(=O)C(c4ccccc4)S(=O)(=O)[O-])[C@H]3SC2)cc1 (some centres undefined)
Potency [1]: inactive
Potency [2]: inactive
Potency [3]: inactive

O=C1/C(=C\c2cccs2)CCC/C1=C\c1cccs1
Potency [1]: inactive

OC/C=C/c1ccccc1
Potency [1]: inactive
Potency [2]: inactive
Potency [3]: inactive

CCOC(=O)C1=C(COCCN)NC(C)=C(C(=O)OC)C1c1ccccc1Cl (centres undefined)
Potency [1]: inactive
Potency [2]: inactive

CC[C@@H](C(=O)[C@@H](C)[C@@H](O)[C@H](C)[C@@H]1O[C@@H]([C@@H](CC)C(=O)O)CC[C@@H]1C)[C@H]1O[C@]2(C=C[C@@H](O)[C@]3(CC[C@@](C)([C@H]4CC[C@](O)(CC)[C@H](C)O4)O3)O2)[C@H](C)C[C@@H]1C
Potency [1]: 11.2 µM (active)
Potency [2]: inactive

C=C1CC[C@H](O)CC1=C/C=C1\CCC[C@]2(C)[C@@H]([C@H](C)CCCC(C)(C)O)CC[C@@H]12
Potency [1]: inactive
Potency [2]: inactive

CCCCC(=O)O[C@H]1CC[C@H]2[C@@H]3CCc4cc(O)ccc4[C@H]3CC[C@]12C
Potency [1]: inactive
Potency [2]: inactive
Potency [3]: 14.6 µM (active)

CCC[C@@H]1C[C@@H](C(=O)N[C@@H]([C@H]2O[C@H](SC)[C@H](O)[C@@H](O)[C@H]2O)[C@H](C)Cl)N(C)C1
Potency [1]: inactive
Potency [2]: inactive
Potency [3]: inactive

C=C1CC[C@H](O)CC1=C/C=C1\CCC[C@]2(C)[C@@H]([C@H](C)CC[C@@H](O)C(C)(C)O)CC[C@@H]12
Potency [1]: inactive
Potency [2]: inactive

C[C@@H]1C/C=C/C=C/C=C/C=C/[C@H](O[C@@H]2O[C@H](C)[C@@H](O)[C@H](N)[C@@H]2O)C[C@@H]2O[C@](O)(C[C@@H](O)C[C@H]3O[C@@H]3/C=C/C(=O)O1)C[C@H](O)[C@H]2C(=O)O
Potency [1]: inactive
Potency [2]: inactive
Potency [3]: inactive

CN(C)CCC(O)(c1ccccc1)c1ccccc1Cl (centres undefined)
Potency [1]: inactive
Potency [2]: inactive

O=C(CCCN1CCC(C(=O)c2ccc(F)cc2)CC1)c1ccc(F)cc1
Potency [1]: inactive
Potency [2]: inactive

CC(C)NCC(O)COc1ccccc1-n1cccc1 (centres undefined)
Potency [1]: inactive

O=P(O)(O)CP(=O)(O)O
Potency [1]: inactive
Potency [2]: inactive
Potency [3]: inactive

N#Cc1ccc2c(c1)N(CCCN1CCC(O)CC1)c1ccccc1S2
Potency [1]: inactive
Potency [2]: inactive

CCSc1ccc2c(c1)N(CCCN1CCN(C)CC1)c1ccccc1S2
Potency [1]: inactive
Potency [2]: inactive

c1ccc2c(c1)Sc1ccccc1N2CCN1CCCC1
Potency [1]: inactive
Potency [2]: inactive

NC(=S)N=Nc1ccc(NN=C(N)N)cc1
Potency [1]: inactive
Potency [2]: inactive

CS(=O)(=O)c1ccc([C@@H](O)[C@@H](COC(=O)CN)NC(=O)C(Cl)Cl)cc1
Potency [1]: inactive
Potency [2]: inactive

CC(CN(C)C)CN1c2ccccc2Sc2ccc(C(F)(F)F)cc21 (centres undefined)
Potency [1]: inactive
Potency [2]: inactive

CC1(C)S[C@@H]2[C@H](N3C(=O)C(c4ccccc4)NC3(C)C)C(=O)N2[C@H]1C(=O)O (some centres undefined)
Potency [1]: inactive
Potency [2]: inactive
Potency [3]: inactive

CN1CCCC(CN2c3ccccc3Sc3ccccc32)C1 (centres undefined)
Potency [1]: inactive
Potency [2]: inactive
Potency [3]: inactive

CC(=O)c1ccc2c(c1)N(CCCN1CCN(CCO)CC1)c1ccccc1S2
Potency [1]: inactive
Potency [2]: inactive

CCCC(CCC)C(=O)OC1C[C@H]2CC[C@@H](C1)[N+]2(C)C (some centres undefined)
Potency [1]: inactive
Potency [2]: inactive
Potency [3]: inactive

CCOC(=O)Cc1ccc(-c2ccccc2)cc1
Potency [1]: inactive
Potency [2]: inactive
Potency [3]: inactive

CC(C)[C@@H](C)/C=C/[C@@H](C)[C@H]1CC[C@H]2/C(=C/C=C3\C[C@@H](O)CC[C@@H]3C)CCC[C@]12C
Potency [1]: inactive
Potency [2]: inactive
Potency [3]: inactive

CNC(C)CCC=C(C)C (centres undefined)
Potency [1]: inactive
Potency [2]: inactive
Potency [3]: inactive

C=C(C)C1CC=C(C)CC1 (centres undefined)
max response [4]: -0.676% and -5.86%
max response [5]: 0.817%
max response [6]: -3.42% and -10.2%
outcome [7]: inactive
Potency [1]: inactive
Potency [2]: inactive
Potency [3]: inactive

COc1cc(NCCCC(C)N)c2ncccc2c1 (centres undefined)
Potency [1]: inactive
Potency [2]: 9.2 µM (active)
Potency [3]: inactive
